In PubChem BioAssay (EPA / NIEHS):
Inconclusive results are not listed. Calls of active or inactive are those of the source. Rule for the calls, unless noted: active = hit-call score of the fitted dose curve at least 0.9, where 1 is the maximum; inactive = score below 0.9.

How the values were obtained:
[1] = target: Retinoic acid receptor RXR-alpha (Homo sapiens) (UniProt P19793); assay: ATG_RXRa_TRANS: Attagene TRANS-FACTORIAL HepG2 Assay for human Retinoid X Receptor alpha (RXRa) (AID 2283012; active = hit-call score of the fitted dose curve at least 0.9, where 1 is the maximum)
How it was run: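 Measures exogenous chimeric NR-GAL4 activity in transfected HepG2 liver cells after 24 h of dosing. Induced reporter mRNA was detected by RT-PCR with capillary electrophoresis, and gain of signal was analysed against DMSO.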

[2] = target: human Retinoid X Receptor beta (RXRb), RXRB (gene 6257) (UniProt P28702); assay: ATG_RXRb_TRANS: Attagene TRANS-FACTORIAL HepG2 Assay for human Retinoid X Receptor beta (RXRb) (AID 2283013; active = hit-call score of the fitted dose curve at least 0.9, where 1 is the maximum)
How it was run: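 Chimeric receptor-Gal4 activity was assessed in transiently transfected human HepG2 cells after 24 h exposure. Transcripts from GAL4-UAS reporters were quantified by fluorescent RT-PCR and capillary electrophoresis, with DMSO as negative control and baseline.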

[3] = target: human Thyroid Receptor alpha (THRa1), THRA (gene 7067) (UniProt P10827); assay: ATG_THRa1_TRANS: Attagene TRANS-FACTORIAL HepG2 Assay for human Thyroid Receptor alpha (THRa1) (AID 2283014; active = hit-call score of the fitted dose curve at least 0.9, where 1 is the maximum)
How it was run: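 First, HepG2 cells receive multiple GAL4-UAS reporter units and the chimeric receptor. They are then dosed for 24 h, after which RNA is reverse-transcribed, amplified, labelled, HpaI-cut and sized by capillary electrophoresis; gain relative to DMSO is scored.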

[4] = read-out: Interleukin-1 alpha (IL1a), IL1A (gene 3552); assay: BSK_BE3C_IL1a: BioMAP Diversity Plus: BE3C Assay for Interleukin-1 alpha (IL1a) Biomarker Activity (AID 2283016); conditions: primary human bronchial epithelial cells; actives raise or lower the signal
How it was run: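 Signal from IL-1a ELISA, taken 24 h after chemical dosing of human bronchial epithelial cells, is compared with DMSO as baseline using bidirectional curve fitting.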

[5] = read-out: Monocyte Chemoattractant Protein-1 (MCP1), CCL2 (gene 6347); assay: BSK_3C_MCP1: BioMAP Diversity Plus: 3C Assay for Monocyte Chemoattractant Protein-1 (MCP1) Biomarker Activity (AID 2283017); conditions: primary human endothelial cells (HUVEC); actives raise or lower the signal
How it was run: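 Endothelial cells from human umbilical vein are dosed with chemical, cultured 24 h, then assayed for MCP-1 by ELISA; both increases and decreases are modelled against DMSO controls.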

[6] = read-out: Monocyte Chemoattractant Protein-1 (MCP1), CCL2 (gene 6347); assay: BSK_4H_MCP1: BioMAP Diversity Plus: 4H Assay for Monocyte Chemoattractant Protein-1 (MCP1) Biomarker Activity (AID 2283018); conditions: primary human endothelial cells (HUVEC); actives raise or lower the signal
How it was run: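 Endothelial cells from umbilical vein were treated with test chemical, then after 24 h MCP-1 levels were quantified by ELISA; endpoint values came from bidirectional fitting with DMSO as baseline of activity.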

[7] = read-out: Human Leukocyte Antigen - DR isotype (HLADR), HLA-DRA (gene 3122); assay: BSK_3C_HLADR: BioMAP Diversity Plus: 3C Assay for Human Leukocyte Antigen - DR isotype (HLADR) Biomarker Activity (AID 2283019); conditions: primary human endothelial cells (HUVEC); actives raise or lower the signal
How it was run: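 Endothelial cells from human umbilical vein are treated with test chemical; after 24 h, HLA-DR levels are measured by ELISA. Data are fitted in both directions using DMSO as the baseline.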

[8] = read-out: Interleukin-8 (IL8), CXCL8 (gene 3576); assay: BSK_3C_IL8: BioMAP Diversity Plus: 3C Assay for Interleukin-8 (IL8) Biomarker Activity (AID 2283020); conditions: primary human endothelial cells (HUVEC); actives raise or lower the signal
How it was run: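 Endothelial primary cells of human umbilical vein origin are dosed with chemical; after 24 h the IL-8 biomarker is measured by ELISA, and concentration–response is fitted in both directions versus DMSO.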

[9] = target: human RAR-related Orphan Receptor gamma (RORg), RORC (gene 6097) (UniProt P51449); assay: ATG_RORg_TRANS: Attagene TRANS-FACTORIAL HepG2 Assay for human RAR-related Orphan Receptor gamma (RORg) (AID 2283011; active = hit-call score of the fitted dose curve at least 0.9, where 1 is the maximum)
How it was run: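 Activity is scored as increase in GAL4-UAS reporter mRNA over DMSO, detected by fluorescent RT-PCR and capillary electrophoresis in HepG2 cells transiently expressing a RORg-Gal4 chimera, 24 h after dosing.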

[10] = read-out: E-selectin (Homo sapiens) (UniProt P16581); assay: BSK_3C_Eselectin: BioMAP Diversity Plus: 3C Assay for Eselectin Biomarker Activity (AID 2283015); conditions: primary human endothelial cells (HUVEC); actives raise or lower the signal
How it was run: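 Human vascular endothelium from umbilical vein is exposed to test chemicals for 24 h. E-selectin levels are read by ELISA and compared with DMSO controls.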

Measured: AC50

Sequence of Retinoic acid receptor RXR-alpha (Homo sapiens) (P19793 whole entry, looked up, the tested form may be a part): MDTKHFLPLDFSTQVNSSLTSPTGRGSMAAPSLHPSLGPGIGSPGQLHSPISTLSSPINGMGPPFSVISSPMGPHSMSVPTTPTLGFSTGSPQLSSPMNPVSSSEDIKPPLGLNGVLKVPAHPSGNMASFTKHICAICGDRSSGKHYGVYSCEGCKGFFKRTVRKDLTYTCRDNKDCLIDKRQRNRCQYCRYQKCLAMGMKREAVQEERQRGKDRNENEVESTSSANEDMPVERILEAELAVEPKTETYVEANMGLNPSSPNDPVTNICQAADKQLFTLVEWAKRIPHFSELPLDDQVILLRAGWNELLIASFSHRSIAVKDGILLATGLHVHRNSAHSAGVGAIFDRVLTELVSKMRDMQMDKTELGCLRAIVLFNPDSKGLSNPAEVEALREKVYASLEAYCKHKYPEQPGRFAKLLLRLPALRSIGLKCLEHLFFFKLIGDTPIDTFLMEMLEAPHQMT
Sequence of E-selectin (Homo sapiens) (P16581 whole entry, looked up): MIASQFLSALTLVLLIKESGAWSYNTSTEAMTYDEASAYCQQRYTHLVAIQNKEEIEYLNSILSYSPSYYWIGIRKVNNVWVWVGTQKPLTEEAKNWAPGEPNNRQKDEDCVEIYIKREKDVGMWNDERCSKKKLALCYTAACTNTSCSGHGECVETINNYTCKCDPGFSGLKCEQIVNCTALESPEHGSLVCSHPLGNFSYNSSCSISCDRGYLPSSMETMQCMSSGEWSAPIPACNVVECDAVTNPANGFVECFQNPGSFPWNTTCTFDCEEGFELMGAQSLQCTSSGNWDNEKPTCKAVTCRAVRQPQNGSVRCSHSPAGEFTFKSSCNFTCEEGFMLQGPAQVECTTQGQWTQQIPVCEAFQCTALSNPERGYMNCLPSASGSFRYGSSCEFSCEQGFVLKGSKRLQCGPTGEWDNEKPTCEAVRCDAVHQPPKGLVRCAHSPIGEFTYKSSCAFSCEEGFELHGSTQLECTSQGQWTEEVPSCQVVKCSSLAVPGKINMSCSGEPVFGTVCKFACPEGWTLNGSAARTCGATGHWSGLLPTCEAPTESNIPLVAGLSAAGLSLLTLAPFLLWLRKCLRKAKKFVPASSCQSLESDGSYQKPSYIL
Sequence of human Thyroid Receptor alpha (THRa1), THRA (gene 7067) (P10827 whole entry, looked up, the tested form may be a part): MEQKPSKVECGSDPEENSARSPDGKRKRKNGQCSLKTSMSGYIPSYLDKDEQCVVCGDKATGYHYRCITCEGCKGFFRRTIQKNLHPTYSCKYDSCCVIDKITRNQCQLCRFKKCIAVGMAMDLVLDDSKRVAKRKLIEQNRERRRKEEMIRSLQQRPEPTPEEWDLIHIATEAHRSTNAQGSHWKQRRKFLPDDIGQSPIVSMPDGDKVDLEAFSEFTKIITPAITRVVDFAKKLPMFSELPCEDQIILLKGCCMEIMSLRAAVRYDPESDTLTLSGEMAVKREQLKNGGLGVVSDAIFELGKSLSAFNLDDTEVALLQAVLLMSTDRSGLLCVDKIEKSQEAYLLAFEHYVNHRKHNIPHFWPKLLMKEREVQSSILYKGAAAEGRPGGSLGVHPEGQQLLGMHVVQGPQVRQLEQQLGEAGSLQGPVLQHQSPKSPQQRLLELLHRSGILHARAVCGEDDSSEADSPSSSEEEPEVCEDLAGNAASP
Sequence of human Retinoid X Receptor beta (RXRb), RXRB (gene 6257) (P28702 whole entry, looked up, the tested form may be a part): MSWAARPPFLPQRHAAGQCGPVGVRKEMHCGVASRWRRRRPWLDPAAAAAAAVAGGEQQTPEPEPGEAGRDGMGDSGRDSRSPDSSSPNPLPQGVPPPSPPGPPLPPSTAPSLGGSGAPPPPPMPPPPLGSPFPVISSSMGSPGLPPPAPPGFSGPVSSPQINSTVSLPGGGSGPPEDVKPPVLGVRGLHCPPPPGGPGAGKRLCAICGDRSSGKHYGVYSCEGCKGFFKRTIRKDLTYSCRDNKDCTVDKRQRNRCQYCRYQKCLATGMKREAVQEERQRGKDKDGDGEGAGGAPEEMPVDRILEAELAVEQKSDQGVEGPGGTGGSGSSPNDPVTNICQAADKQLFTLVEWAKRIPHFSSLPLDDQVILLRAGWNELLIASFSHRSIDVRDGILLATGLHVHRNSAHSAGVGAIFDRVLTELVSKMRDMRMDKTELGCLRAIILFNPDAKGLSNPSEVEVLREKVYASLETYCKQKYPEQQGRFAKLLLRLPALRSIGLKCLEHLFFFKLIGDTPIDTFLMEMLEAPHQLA
Sequence of human RAR-related Orphan Receptor gamma (RORg), RORC (gene 6097) (P51449 whole entry, looked up, the tested form may be a part): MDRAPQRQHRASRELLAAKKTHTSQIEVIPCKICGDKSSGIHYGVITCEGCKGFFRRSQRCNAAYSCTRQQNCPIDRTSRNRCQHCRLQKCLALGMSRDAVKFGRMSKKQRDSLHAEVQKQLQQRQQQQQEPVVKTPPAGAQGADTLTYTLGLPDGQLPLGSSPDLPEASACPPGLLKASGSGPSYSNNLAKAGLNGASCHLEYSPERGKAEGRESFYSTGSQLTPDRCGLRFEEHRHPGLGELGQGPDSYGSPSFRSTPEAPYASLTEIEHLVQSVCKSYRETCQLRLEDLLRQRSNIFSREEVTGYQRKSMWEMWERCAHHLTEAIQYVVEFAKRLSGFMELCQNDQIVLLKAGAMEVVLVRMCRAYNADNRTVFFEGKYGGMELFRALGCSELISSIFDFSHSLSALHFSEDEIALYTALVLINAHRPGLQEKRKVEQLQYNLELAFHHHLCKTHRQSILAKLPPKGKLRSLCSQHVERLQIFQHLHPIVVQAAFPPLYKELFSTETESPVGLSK

CCC[CH2][Sn]([Cl])([CH2]CCC)[CH2]CCC
inactive: [3]
active: [1] 0.245 µM | [2] 0.0637 µM | [4] 0.148 µM | [5] 0.148 µM | [6] 3.62 µM | [7] 0.148 µM | [8] 0.155 µM

COc1cc(C=O)cc2c1[C@H](COC(N)=O)[C@]1(OC(C)=O)ON2C[C@H]2[C@@H]1N2C(C)=O
active: [10] 10.8 µM | [4] 2.63 µM | [5] 6.85 µM | [6] 3.22 µM | [7] 15.9 µM | [8] 11.9 µM
inactive: [9]

CCOC(=O)[C@]1(c2ccccc2)Oc2ccccc2[C@@H]1N
inactive: [9] | [3] | [10] | [4] | [6]
active: [5] 13.4 µM | [7] 27.6 µM

C1=Cc2cccc3cccc1c23
not listed: [8] | [9]
inactive: all other assays above

CO[C@@H]1[C@H](OC(=O)NC(=O)CCl)CC[C@]2(CO2)[C@H]1[C@@]1(C)O[C@@H]1CC=C(C)C
active: [7] 8.98 µM
not listed: [9] | [10]
inactive: all other assays above

C=CCc1ccc2c(c1)OCO2
not listed: [3] | [9]
inactive: all other assays above

Nc1ccc(Cl)cc1N
active: [2] 27.8 µM | [7] 5.99 µM
not listed: [9] | [10]
inactive: all other assays above

CCCCCCCCn1sccc1=O
inactive: [9]
active: [2] 15.4 µM | [4] 8.59 µM | [5] 9.73 µM | [6] 8.07 µM | [7] 5.11 µM | [8] 12.4 µM

O=[N+]([O-])c1ccc(Oc2ccc(Cl)cc2Cl)cc1
active: [5] 27.8 µM | [6] 10.3 µM | [7] 30.5 µM | [8] 20 µM
inactive: [1] | [2] | [3] | [4]

CNC(=O)Oc1cccc2c1OC(C)(C)C2
active: [2] 58.7 µM
not listed: [8] | [9]
inactive: all other assays above

CCCCCCCCCCCCCN1CC(C)OC(C)C1 (configuration not stated)
active: [1] 26.4 µM | [2] 26.6 µM
not listed: [9]
inactive: all other assays above

c1ccc(C2CO2)cc1 (configuration not stated)
inactive: [9] | [4] | [5] | [6] | [7]

Cc1cccc(N)c1N
active: [2] 46.1 µM | [7] 25.9 µM
not listed: [9] | [10]
inactive: all other assays above

Cc1ccc(N=C=O)cc1N=C=O
inactive: [9] | [10] | [4] | [5] | [6] | [7]

CC(C)(C)OOC(C)(C)CCC(C)(C)OOC(C)(C)C
active: [2] 16.4 µM
not listed: [3] | [8] | [9]
inactive: all other assays above

Cn1cc(-c2ccccc2)c(=O)c(-c2cccc(C(F)(F)F)c2)c1
inactive: [9] | [10] | [4] | [5] | [6] | [7]

O=C(Nc1ccccc1)c1ccccc1I
not listed: [8] | [9]
inactive: all other assays above

CCCCCOC(=O)c1ccccc1C(=O)OCCCCC
inactive: [2] | [4] | [5] | [6]
active: [7] 20 µM

Clc1ccccc1Cl
inactive: [4] | [5] | [6] | [7]

CC(C)(C)OOC(=O)c1ccccc1
inactive: [1] | [10] | [4] | [5] | [6] | [7]

CCCCOC(=O)c1ccccc1C(=O)OCc1ccccc1
active: [6] 11.8 µM
not listed: [3] | [9] | [10]
inactive: all other assays above

[O-][Cl+]O
inactive: [2] | [3] | [4] | [5] | [6] | [7]

Clc1ccc(C(c2ccc(Cl)cc2)C(Cl)(Cl)Cl)cc1
inactive: [2] | [3] | [4]
active: [10] 29.2 µM | [5] 26.9 µM | [7] 25.8 µM

Cc1ccc(N)c(N)c1
inactive: [1] | [4] | [5] | [6]
active: [7] 7.53 µM | [8] 3.17 µM

C[N+](C)(C)CC1CO1 (configuration not stated)
inactive: [3] | [4] | [5] | [6] | [7] | [8]

CN(C)C(=O)Nc1ccc(Cl)cc1
not listed: [2] | [9] | [10]
inactive: all other assays above

CN(C)[C@@H]1C(=O)C(C(N)=O)=C(O)[C@@]2(O)C(=O)C3=C(O)c4c(O)cccc4[C@@](C)(O)[C@H]3C[C@@H]12
not listed: [1] | [2] | [9]
inactive: all other assays above

O=C(N[C@H](c1ccccc1)[C@@H]1CN2CCC1CC2)c1c(Cl)ccc(C(F)(F)F)c1Cl
active: [4] 44.5 µM | [5] 14.3 µM
inactive: [2] | [6] | [7]

CC(C)(O)c1cnn2c(-c3ccc(F)c(-c4c(F)cccc4C#N)c3)cnc2n1
active: [4] 31.6 µM | [5] 26.4 µM | [7] 30.4 µM | [8] 20 µM
inactive: [1] | [10] | [6]

CC(C)COC(=O)c1ccccc1C(=O)OCC(C)C
active: [2] 43.6 µM | [5] 37 µM | [6] 20 µM | [7] 32.3 µM | [8] 31.5 µM
inactive: [1] | [4]

N#CC(Br)Br
inactive: [1] | [2] | [4] | [5] | [6] | [7]

c1ccc2c(c1)oc1ccccc12
inactive: [3] | [4] | [5] | [6] | [7]

Oc1ccccc1Cl
not listed: [3] | [9] | [10]
inactive: all other assays above

COP(=S)(OC)SCN1C(=O)c2ccccc2C1=O
inactive: [2] | [10] | [4] | [5] | [6] | [7]

CCCCC(CC)COC(=O)c1ccc(C(=O)OCC(CC)CCCC)c(C(=O)OCC(CC)CCCC)c1 (configuration not stated)
not listed: [2] | [3] | [9]
inactive: all other assays above

c1ccc(N=Nc2ccccc2)cc1
not listed: [3] | [9] | [10]
inactive: all other assays above

Clc1ccc(C(c2ccc(Cl)cc2)C(Cl)Cl)cc1
inactive: [3] | [4]
active: [2] 33.4 µM | [5] 13.9 µM | [6] 10.2 µM | [7] 14.4 µM | [8] 15 µM

O=P(OCCCl)(OCCCl)OCCCl
inactive: [3] | [4] | [5] | [6] | [7]

CCC(C)c1ccc(O)cc1 (configuration not stated)
active: [2] 100 µM
inactive: [10] | [4] | [5] | [6] | [7]

CC(C)(C)C(O)(CCc1ccc(Cl)cc1)Cn1cncn1 (configuration not stated)
inactive: [1] | [4] | [5] | [6] | [7] | [8]

O=C(Oc1ccc(Br)cc1)N1CCN2CCC1CC2
not listed: [2] | [3] | [9]
inactive: all other assays above

CCC12COCN1COC2
not listed: [2] | [3] | [9]
inactive: all other assays above

COC(=O)Nc1nc2ccccc2[nH]1
inactive: [2] | [3] | [4] | [5] | [6] | [7]

CCN(CC)CCO
not listed: [3] | [9]
inactive: all other assays above

CN(C)c1ccccc1
not listed: [2] | [8] | [9]
inactive: all other assays above
